# In the supplement of paper PMC10849652:
# The full data set covers some 7,900 targets. This sample favours those with a hit. About 0.6% of all pairs of compound and target were hits. Unmarked numbers belong to inactive results.
# Compound: CN1C2=C(C3=C1C(=O)N(N=C3)CC4=CC(=CC=C4)N)SC(=C2)S(=O)C
# Test: log2 fold change, soluble protein after heating vs DMSO (PISA); higher = thermal stabilisation; K562 cells, 10 uM, 30 min; active = over 0.2 and 3.5 SD of the protein, either way, in both replicates (recomputed)
# How it was run: (§1)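 Quantification of soluble protein used TMTpro 16plex LC-MS/MS, with channel sums equalised. Samples were the supernatant after 21,000xg for 90 min of pooled aliquots from K562 cells (2×10^6 cells/mL) treated with 10 μM compound for 30 min, heated for 3 min over 48°C-58°C, and extracted in PBS with 0.5% NP-40 at 4°C. Values, from duplicates, describe thermal stability against control samples on a log2 fold-change scale.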
# Chain of UniProt Q2TBE0 (Q2TBE0 whole entry, looked up): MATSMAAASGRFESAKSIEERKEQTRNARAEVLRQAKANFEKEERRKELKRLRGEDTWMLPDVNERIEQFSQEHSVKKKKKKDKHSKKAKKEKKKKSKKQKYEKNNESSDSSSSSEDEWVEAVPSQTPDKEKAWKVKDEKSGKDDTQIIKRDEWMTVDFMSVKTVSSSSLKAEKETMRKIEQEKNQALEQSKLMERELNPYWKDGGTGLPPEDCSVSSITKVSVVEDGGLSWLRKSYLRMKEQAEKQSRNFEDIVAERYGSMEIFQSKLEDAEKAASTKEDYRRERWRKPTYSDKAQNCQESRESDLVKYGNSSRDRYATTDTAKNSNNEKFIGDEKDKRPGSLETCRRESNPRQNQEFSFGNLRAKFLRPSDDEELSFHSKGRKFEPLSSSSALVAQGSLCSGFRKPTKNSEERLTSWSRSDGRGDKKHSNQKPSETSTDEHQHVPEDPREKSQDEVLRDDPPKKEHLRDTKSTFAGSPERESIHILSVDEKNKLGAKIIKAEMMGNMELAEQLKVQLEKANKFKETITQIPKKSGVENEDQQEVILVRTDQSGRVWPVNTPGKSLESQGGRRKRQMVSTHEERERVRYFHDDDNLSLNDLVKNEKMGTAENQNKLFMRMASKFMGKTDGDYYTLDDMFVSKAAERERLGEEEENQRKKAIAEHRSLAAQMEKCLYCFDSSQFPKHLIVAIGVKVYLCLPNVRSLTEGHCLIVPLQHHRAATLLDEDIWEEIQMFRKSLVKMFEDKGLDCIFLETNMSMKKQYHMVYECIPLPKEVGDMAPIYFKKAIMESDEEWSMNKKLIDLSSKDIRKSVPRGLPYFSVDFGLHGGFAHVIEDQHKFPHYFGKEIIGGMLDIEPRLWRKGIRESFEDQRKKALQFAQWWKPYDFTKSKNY
# Chain of UniProt Q9UER7 (Q9UER7 whole entry, looked up): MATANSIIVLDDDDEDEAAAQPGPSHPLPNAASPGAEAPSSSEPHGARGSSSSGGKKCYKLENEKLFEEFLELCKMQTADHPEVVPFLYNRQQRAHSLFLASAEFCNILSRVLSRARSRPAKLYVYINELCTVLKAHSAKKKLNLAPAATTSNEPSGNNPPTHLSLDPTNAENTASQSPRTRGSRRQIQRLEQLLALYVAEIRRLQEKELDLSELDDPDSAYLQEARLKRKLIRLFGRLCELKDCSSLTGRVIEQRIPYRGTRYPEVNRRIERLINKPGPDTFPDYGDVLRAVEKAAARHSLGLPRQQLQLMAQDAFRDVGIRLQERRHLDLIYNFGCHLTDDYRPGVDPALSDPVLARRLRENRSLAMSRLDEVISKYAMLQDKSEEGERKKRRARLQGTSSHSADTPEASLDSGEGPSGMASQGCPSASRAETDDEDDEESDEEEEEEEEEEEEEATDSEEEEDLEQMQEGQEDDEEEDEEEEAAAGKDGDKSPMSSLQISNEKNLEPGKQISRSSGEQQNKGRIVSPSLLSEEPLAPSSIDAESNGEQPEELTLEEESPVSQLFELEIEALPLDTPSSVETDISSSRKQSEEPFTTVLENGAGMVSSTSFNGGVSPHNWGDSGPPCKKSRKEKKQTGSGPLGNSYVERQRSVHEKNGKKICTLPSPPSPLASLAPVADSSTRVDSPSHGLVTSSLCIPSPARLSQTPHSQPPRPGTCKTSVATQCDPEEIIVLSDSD
# Chain of UniProt P35222 (P35222 whole entry, looked up): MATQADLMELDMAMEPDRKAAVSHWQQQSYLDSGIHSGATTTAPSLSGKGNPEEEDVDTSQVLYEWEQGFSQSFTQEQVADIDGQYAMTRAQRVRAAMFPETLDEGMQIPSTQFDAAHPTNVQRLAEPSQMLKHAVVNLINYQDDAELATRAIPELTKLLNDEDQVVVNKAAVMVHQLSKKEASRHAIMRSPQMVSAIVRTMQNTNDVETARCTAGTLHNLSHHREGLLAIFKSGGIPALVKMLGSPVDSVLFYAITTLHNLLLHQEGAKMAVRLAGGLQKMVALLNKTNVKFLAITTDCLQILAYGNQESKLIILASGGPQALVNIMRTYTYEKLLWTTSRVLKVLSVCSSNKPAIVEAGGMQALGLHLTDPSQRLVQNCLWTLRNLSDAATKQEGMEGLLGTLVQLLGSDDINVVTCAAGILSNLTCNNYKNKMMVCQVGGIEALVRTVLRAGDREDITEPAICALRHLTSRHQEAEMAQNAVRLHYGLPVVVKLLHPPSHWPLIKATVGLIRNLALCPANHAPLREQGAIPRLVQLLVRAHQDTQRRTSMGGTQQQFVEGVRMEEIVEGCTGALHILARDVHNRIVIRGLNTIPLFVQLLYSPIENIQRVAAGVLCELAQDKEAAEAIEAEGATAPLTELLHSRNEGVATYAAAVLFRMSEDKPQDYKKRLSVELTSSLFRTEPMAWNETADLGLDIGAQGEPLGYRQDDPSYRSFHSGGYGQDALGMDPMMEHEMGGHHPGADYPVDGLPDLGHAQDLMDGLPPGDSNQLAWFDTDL
# Chain of UniProt Q8N8J7 (Q8N8J7 whole entry, looked up): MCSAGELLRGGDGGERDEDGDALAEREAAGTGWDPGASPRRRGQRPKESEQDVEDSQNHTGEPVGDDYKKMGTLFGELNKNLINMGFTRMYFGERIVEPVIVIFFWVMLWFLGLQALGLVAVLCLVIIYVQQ
# Chain of UniProt P09622 (P09622 whole entry, looked up): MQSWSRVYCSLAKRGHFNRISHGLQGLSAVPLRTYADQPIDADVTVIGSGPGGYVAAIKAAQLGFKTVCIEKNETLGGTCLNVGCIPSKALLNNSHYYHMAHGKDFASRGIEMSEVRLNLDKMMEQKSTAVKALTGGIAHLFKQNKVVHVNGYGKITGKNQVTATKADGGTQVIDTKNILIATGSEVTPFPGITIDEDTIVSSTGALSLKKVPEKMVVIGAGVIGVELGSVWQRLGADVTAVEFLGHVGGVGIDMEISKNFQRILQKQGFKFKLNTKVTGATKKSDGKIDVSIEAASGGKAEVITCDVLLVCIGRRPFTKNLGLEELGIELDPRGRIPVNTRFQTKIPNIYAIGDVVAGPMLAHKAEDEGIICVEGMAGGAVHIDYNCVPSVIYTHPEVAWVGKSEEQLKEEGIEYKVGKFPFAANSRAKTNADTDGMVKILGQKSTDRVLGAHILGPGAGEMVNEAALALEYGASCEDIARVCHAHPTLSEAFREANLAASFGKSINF
# Chain of UniProt Q07973 (Q07973 whole entry, looked up): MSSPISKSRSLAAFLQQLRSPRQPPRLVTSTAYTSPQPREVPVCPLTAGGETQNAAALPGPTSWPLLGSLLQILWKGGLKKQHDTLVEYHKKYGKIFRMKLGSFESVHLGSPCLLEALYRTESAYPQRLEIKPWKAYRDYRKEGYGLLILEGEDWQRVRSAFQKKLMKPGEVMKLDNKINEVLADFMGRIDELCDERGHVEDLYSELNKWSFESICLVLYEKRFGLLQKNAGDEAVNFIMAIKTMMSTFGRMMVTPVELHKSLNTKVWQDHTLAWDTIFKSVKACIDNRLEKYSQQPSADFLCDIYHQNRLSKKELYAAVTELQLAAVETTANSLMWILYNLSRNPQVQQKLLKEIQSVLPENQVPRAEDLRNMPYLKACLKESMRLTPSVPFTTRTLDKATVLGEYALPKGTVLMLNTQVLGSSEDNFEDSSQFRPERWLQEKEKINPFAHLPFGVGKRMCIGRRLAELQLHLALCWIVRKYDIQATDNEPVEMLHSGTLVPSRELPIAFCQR
# Chain of UniProt P09668 (P09668 whole entry, looked up): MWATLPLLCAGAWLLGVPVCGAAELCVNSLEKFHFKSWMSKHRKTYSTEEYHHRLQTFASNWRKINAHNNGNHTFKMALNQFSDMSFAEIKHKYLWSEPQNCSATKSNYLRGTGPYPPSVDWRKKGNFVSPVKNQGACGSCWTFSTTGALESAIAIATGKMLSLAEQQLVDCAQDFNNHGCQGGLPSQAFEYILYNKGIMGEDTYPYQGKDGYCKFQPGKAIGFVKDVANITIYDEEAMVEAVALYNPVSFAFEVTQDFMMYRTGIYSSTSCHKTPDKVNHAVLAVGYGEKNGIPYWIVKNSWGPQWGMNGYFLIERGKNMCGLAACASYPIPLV
# Chain of UniProt O43237 (O43237 whole entry, looked up): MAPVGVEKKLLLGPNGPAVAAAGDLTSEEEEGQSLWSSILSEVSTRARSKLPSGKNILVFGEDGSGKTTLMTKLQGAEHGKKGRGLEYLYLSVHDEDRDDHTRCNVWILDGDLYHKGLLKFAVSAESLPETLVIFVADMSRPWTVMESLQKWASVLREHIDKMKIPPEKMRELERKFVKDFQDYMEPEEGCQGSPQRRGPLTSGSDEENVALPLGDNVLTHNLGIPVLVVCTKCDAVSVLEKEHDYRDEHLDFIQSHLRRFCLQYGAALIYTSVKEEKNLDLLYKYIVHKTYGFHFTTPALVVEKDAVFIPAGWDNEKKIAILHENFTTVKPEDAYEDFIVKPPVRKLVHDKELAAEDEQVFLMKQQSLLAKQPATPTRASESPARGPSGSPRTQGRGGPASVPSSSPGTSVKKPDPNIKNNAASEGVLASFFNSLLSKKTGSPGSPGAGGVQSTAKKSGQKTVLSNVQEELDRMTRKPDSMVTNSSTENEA
# Chain of UniProt O75911 (O75911 whole entry, looked up): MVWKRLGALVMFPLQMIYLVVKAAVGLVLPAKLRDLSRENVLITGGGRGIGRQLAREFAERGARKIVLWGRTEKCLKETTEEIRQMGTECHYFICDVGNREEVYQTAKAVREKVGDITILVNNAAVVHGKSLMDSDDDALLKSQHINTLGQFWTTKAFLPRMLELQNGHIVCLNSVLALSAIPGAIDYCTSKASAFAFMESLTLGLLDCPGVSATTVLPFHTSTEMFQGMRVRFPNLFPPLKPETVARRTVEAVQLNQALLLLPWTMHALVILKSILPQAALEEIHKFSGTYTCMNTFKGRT
# Chain of UniProt Q8NBI2 (Q8NBI2 whole entry, looked up): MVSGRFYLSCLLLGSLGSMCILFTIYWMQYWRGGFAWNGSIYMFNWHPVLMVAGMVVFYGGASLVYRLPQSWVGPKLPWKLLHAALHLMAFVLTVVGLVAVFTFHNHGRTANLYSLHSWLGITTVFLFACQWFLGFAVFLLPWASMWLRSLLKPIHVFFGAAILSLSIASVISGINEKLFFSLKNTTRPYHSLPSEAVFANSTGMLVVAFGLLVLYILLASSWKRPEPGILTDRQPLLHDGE
row,Target,log2 fold change
1,DYNC1LI2 (UniProt O43237),-0.007
2,DAXX (UniProt Q9UER7),-0.093
3,DENND10 (UniProt Q8TCE6),-0.031
4,DLD (UniProt P09622),-0.035
5,CWF19L2 (UniProt Q2TBE0),0.231
6,ELF1 (UniProt P32519),0.027
7,DYRK1A isoform 2 (UniProt Q13627),-0.024
8,EIF4E2 (UniProt O60573),-0.034
9,FAM241A (UniProt Q8N8J7),0.059
10,CTSH (UniProt P09668),-0.008
11,CYP24A1 (UniProt Q07973),0.288
12,CTNNB1 (UniProt P35222),-0.185

# Compound: CN1CCC(CNc2ccc3ncc(-c4cccc(OC(F)(F)F)c4)n3n2)CC1
# Test: as above
# How it was run: as §1
row,Target,log2 fold change
1,FAM207A (UniProt Q9NSI2),0.418 (active)
2,FAM160B1 (UniProt Q5W0V3),-0.254
3,EDC3 (UniProt Q96F86),-0.251
4,DNAJB1 (UniProt P25685),-0.042
5,EEF2K (UniProt O00418),-0.188
6,CYB561A3 isoform 2 (UniProt Q8NBI2),0.032
7,DNAJB12 (UniProt Q9NXW2),-0.081
8,DDB1 (UniProt Q16531),0
9,FAM3A (UniProt P98173),-0.128
10,EXOSC10 (UniProt Q01780),-0.003
11,FAM118B (UniProt Q9BPY3),-0.373 (active)
12,CTSZ (UniProt Q9UBR2),-0.843 (active)
13,DOCK8 (UniProt Q8NF50),0.137
14,DHRS3 (UniProt O75911),0.056
15,EIF2AK3 (UniProt Q9NZJ5),-0.017
16,ELAC1 (UniProt Q9H777),-0.227
17,FAM118A (UniProt Q9NWS6),-0.142
18,DTWD1 (UniProt Q8N5C7),0.089
19,DNAH11 (UniProt Q96DT5),-0.424
20,DYNC1LI2 (UniProt O43237),0.101
21,DAXX (UniProt Q9UER7),0.027
22,DLD (UniProt P09622),-0.118
23,CWF19L2 (UniProt Q2TBE0),0.21
24,DYRK1A isoform 2 (UniProt Q13627),-0.086
25,FAM241A (UniProt Q8N8J7),0.08
26,CTSH (UniProt P09668),-0.295 (active)
27,CYP24A1 (UniProt Q07973),0.198
28,CTNNB1 (UniProt P35222),0.379
